Among the data in the supplement of paper PMC10681739 are ETS1 binding intensity values, retold here.

Whole data set: some 4,100 sequences, median “arbitrary fluorescence units” near 780, cut for the highest 2% near 22,000. The sample holds the highest values, similar sequences and a random draw of the others, so the mix is not that of the screen.

In the assay the target is T1, ETS1 (UniProt P14921).
T1 sequence: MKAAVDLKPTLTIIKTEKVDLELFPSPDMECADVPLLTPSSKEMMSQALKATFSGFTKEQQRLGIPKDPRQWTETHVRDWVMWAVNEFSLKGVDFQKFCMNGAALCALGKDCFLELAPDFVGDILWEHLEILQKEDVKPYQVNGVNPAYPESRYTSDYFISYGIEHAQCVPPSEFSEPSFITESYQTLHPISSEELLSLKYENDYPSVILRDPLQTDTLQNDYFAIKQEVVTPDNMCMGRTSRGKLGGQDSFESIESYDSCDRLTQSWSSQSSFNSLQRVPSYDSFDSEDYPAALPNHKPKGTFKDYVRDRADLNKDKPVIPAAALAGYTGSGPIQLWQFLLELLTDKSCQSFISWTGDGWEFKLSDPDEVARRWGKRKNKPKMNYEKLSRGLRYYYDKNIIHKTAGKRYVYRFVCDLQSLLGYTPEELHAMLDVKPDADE
Description: ETS1 binding intensity (PBM fluorescence), ETS1 alone (arbitrary fluorescence units); higher = stronger binding. The following applies: ETS1 concentration 1 nM; RUNX1 concentration 0 nM. As to the method: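 gcPBM on 36-bp genomic-derived probes (partner site mutated) containing one ETS1 site and no RUNX1 site. Recombinant human ETS1 (1 nM) was incubated alone or with RUNX1 (25 nM) and detected by anti-ETS1 antibody fluorescence. Values are medians over 4 replicate spots (not normalised). The probes sit in constant array flanks that are not printed.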
AGGACCGGAAGTGCCCGAGGGCGGCCGGAGAACGGT: the ETS1 binding intensity amounted to 45500.

For the sequence CACTTCCTGCCCTCTTCCACTTTCAAAATCACATCA, the ETS1 binding intensity came to 31900.

Take GCTCGTTTGGGGTTACTGACATCCGGCCTTCATTTC: the ETS1 binding intensity was determined as 5140.

ACCAACCGGAAGTGATCGTGTCGTGGCCGAAGGAGG yielded an ETS1 binding intensity of 32300.

Sequence TTCGCTCCCTGAATCGCGTCGCTTCCTGAGCCGCGC displayed an ETS1 binding intensity of 454.

Sequence TGAGGTGCTAAAGCACCAAGCACTTCCTGCTGTTAG yielded an ETS1 binding intensity of 3380.

As to TTTCTGATTGTAGTTTCAAATTATTTCCTGTGTTGG, the ETS1 binding intensity stood at 1770.

CTGGGGTCGGGGCGAGGGAGCTGCCGGGGAAGTGAG came in with an ETS1 binding intensity of 513.

AACATCCTGTGTAAAGAGAATTGAATGTAGTTTTCT: the ETS1 binding intensity stood at 25200.

CTCCTGCTCACAGAAGCTCACTGTTTCCTGTCTAGC registered an ETS1 binding intensity of 2690.

Take CGAAGAGGAAACAAAGAAAGGTGCTGTTCTGGCGCC: the ETS1 binding intensity was 506.

Consider TGCTTCCCGTCCGTGTCGCGGCCCTGGGGTTGGCGG, for which the ETS1 binding intensity was found to be 8550.

GACCACTTCCTTTCTGTGTTTTGGGGTTTCACAACT: the ETS1 binding intensity amounted to 11900.

In turn, CTTCTACTTCCTGCCCCGCCCCCAGCTGTGCTCACA gave an ETS1 binding intensity of 17900.

For AGTTTCCTGAACTCAGAGCACAGTTCTGGTGCAGAA, the ETS1 binding intensity is 6300.

TAAAATTTCGGGAGGGGACTTGGTCCTTCCTGTTGC showed an ETS1 binding intensity of 735.

Take CCAGACCCGGCGGAACTACCGTGCCCTCAAGGCAGC: the ETS1 binding intensity was determined as 477.

For CTGTCTGCTTCCCGTGGCCAGCCCTGATCGCGGCCC, the ETS1 binding intensity was determined as 953.

CTCTTGGCGGACGTTCCACATTGCCACTGACTTTGT gave an ETS1 binding intensity of 616.

GGGCCCCTCAGCCCGACCGCCTGACCGGAAGTGCAG came in with an ETS1 binding intensity of 5030.

On to AACATCCGGTTCCCGGTTCTGCCCCCTACCCCAGCT, for which the ETS1 binding intensity is 49100.

AACCTCCGACTTCCGGCCGCGCAGCGGAGGGCTGAG: the ETS1 binding intensity worked out at 32100.

In turn, TCTAAATCACTTCCTGTTACAGAAACTACAGGCCTG displayed an ETS1 binding intensity of 26900.

As to CTCCGCTGTCCCCTGCAGGCACCGAGGGCGGAACCA, the ETS1 binding intensity is 347.

GAGCTGCAAGTCACAAAGACCGGAAGTGCGCGTACG returned an ETS1 binding intensity of 26000.

For CTCCATTATTCCGGCCAGGTGCCCTTCTGGGATAAG, the ETS1 binding intensity amounted to 670.

Turning to TGGATAGTGGGACACCTCAACAGGATGTTAGTGAGG, the ETS1 binding intensity is 858.

CTAAAGGCAGGGACTACAAACACTTCCTGTTTGTGT returned an ETS1 binding intensity of 7710.

On to CGATTCCGGATTGGTCCAATTCCAGCGCCGAAGCCC, for which the ETS1 binding intensity amounted to 673.

TCCCCACACTTCCGGCCCCGCGCGCACAGCCGCACC showed an ETS1 binding intensity of 25400.

With CTCAGACCCTCAGTGAGGTCTGACGTCATTTCCTGC, the ETS1 binding intensity was found to be 734.

With GCAGAGAGGAAGTGTGGGGGTGGAGGAGGCCGAAGA, the ETS1 binding intensity came out at 1840.

In turn, TGGGGCTCTTCCTGCTTATGTGAGCACAGCACCTTG registered an ETS1 binding intensity of 4750.

The sequence TTCTATCCTGCCTTGCATGTCTTTAATCACACTGAG yielded an ETS1 binding intensity of 1540.

CAGTCTGGCCATGAGGTGCCACTTCCTCTCTGGTTT came in with an ETS1 binding intensity of 1550.

As to TGGTGCCAAACATCCGCTAGCCAGAGAAAAACCGAC, the ETS1 binding intensity amounted to 6500.

The sequence GACTGCGCCGGACGCGCCAGCCCTGCGCGATGACGT gave an ETS1 binding intensity of 678.

Sequence GTCCAACAGCAGCCAGGCAAGCACATCCTGCCCCAC displayed an ETS1 binding intensity of 1980.

With CTTACTATATTAACGCCGGTACACATCCGCCCGACA, the ETS1 binding intensity was determined as 1800.

Sequence TTGCTCCCGGAAGCCCCGCCCGTCCGTGGCTCCTGA gave an ETS1 binding intensity of 1350.

On to GGCAGGAAAGAGCTGATGCATTTCAACAGCAGCCTG, for which the ETS1 binding intensity turned out to be 477.

In turn, CTCGGCCAACGCGTGCTCCACTCGGAAGTGGTGCCG came in with an ETS1 binding intensity of 457.

Take TTCAGGCGGCAAAGAACAGACCTGCAGGAGGAAATA: the ETS1 binding intensity was determined as 404.

Consider CAACAACCGGAAGTGGGGCGGGCCGTAGTACCCGCC, for which the ETS1 binding intensity is 35100.

The sequence TACTCTAAAGCACTTCAAACCTCCACTTCCTGCCCC showed an ETS1 binding intensity of 2240.

CTCTTCCGGCCGCGAGGAGCGCGACAGCGGCCCCTG came in with an ETS1 binding intensity of 14400.

In turn, CGGGTTAAACAGCAGCCGCGCCCACACTTCCGGGGT returned an ETS1 binding intensity of 2120.

For TGCGCCAGCGGGAGGGAGCAGTTCCGGGTACGGTGC, the ETS1 binding intensity is 563.

For GCCCTACCCAGCGGCGGCCGGACGCTTCGGCGCAGG, the ETS1 binding intensity is 435.

On to GGTCGCTCTGGTGACGGGGGAGGAAATTCTGTCCGT, for which the ETS1 binding intensity turned out to be 512.

GCACTCATTTCCTGTCCCCTGTAGTTTAAAGGTTTT displayed an ETS1 binding intensity of 19700.

As to GTTGCAAAGGCGCCTACAACTACTTCCGCTTCTAGT, the ETS1 binding intensity stood at 4670.

For CGGGACTTCCTGTCTTCCCTGTCGCGGAGCTCTGAA, the ETS1 binding intensity was 27000.

On to CCTGCCTTCCGTCTTCCAGGCAGAACGACAGAGAGG, for which the ETS1 binding intensity was determined as 1710.

For TCCCTCCTTCCGCTCTGGTTTTGGGGTTGCTTGCTG, the ETS1 binding intensity was determined as 6220.

With CTCCCACATCCGAAGCGGCGCAACTCACAACAGCCT, the ETS1 binding intensity came to 1140.

GCTTGTCTTCCGGTTTCGTCGCCGCCGTAGGCGCAC: the ETS1 binding intensity was 16700.

Regarding GTAGCAACAGCAGGCTCACACACCGGAAGTGCTCGC, the ETS1 binding intensity worked out at 9380.

Sequence GGGACTGCAGTCCCGGGGAGCGCACCGGAAGTTCTC came in with an ETS1 binding intensity of 4610.

As to TTGCGCCGGACGCCACTTTCGGTCCCCGTGGACACG, the ETS1 binding intensity was 602.

CGGCCGCCGTTTAGGGCGGCCCCGGAAGCGGGGCGC: the ETS1 binding intensity turned out to be 531.

For AGCACCAGTGTTGTCTCTGCTTCCGGTCCTTATGGT, the ETS1 binding intensity was 7490.

For TGCGCCGGAAGTGCATGAGCTGCCGATGAGGTGCTT, the ETS1 binding intensity was found to be 8970.
